From PubChem BioAssay
Active and inactive are the calls of the source. Unless noted, how the calls were made is not given here.

Assays:
[1] = anti-His antibody binders, primary screen, artefact control for SMM control protein annotation, biochemical, small-molecule microarray, 635 nm fluorescence (AID 1128); settings: anti-His Alexa647 antibody binding, higher = more signal;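 further: score merges feature fluorescence with signal-to-noise for each printed compound spot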
[2] = system: Human papillomavirus type 1a E7 protein (residues 1-88); assay: HPV1a E7 small-molecule binders, primary screen, biochemical, small-molecule microarray, residues 1-88, 635 nm (AID 1129); settings: small-molecule microarray binding, fluorescence 635 nm; higher = more signal
[3] = target: Focal adhesion kinase 1 (Homo sapiens) (UniProt Q05397); assay: small-molecule microarray binders of FAK, primary screen, biochemical, 635/667 nm fluorescence, BSA, DTT (AID 1130); settings: PTK2 binding, 635 nm fluorescence, higher = more signal;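 further: composite of spot emission at 667 nm and signal to noise over triplicate slides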
[4] = system: Fibrinogen (Alexa647-labelled); assay: fibrinogen binders on compound microarrays, profiling panel, artefact control for SMM control-protein annotation, biochemical, small-molecule microarray, 635/667 nm fluorescence (AID 1131); settings: fibrinogen-A647 binding fluorescence, higher = more signal;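 further: z-score merges 667 nm fluorescence with per-spot signal-to-noise over triplicate slides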
[5] = target: Follistatin (Homo sapiens) (UniProt P19883); assay: follistatin binders on small-molecule microarrays, primary screen, biochemical, small-molecule microarray, 635/667 nm fluorescence (AID 1132); settings: FST binding, 635 nm fluorescence, higher = more signal
[6] = target: Fibroblast growth factor 2 (Homo sapiens) (UniProt P09038); assay: FGF2 binders on small-molecule microarrays, primary screen, biochemical, small-molecule microarray, 635/667 nm fluorescence (AID 1133); settings: small-molecule microarray binding, FGF2, fluorescence 635/667; higher = more signal
[7] = mitochondrial membrane potential change in A549 cells, profiling panel, cell-based, JC-1 fluorescence, basal, 24 h, 100 nL (AID 1138); settings: higher = more signal;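 further: A549 lung adenocarcinoma cells under basal conditions with no added stimulus; test concentration not given here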
[8] = system: Lefty1; assay: Lefty1 binders on small-molecule microarrays, primary screen, biochemical, small-molecule microarray, 635/667 nm fluorescence (AID 1139); settings: small-molecule microarray binding, fluorescence 635/667; higher = more signal
[9] = system: wheat germ agglutinin (Triticum aestivum), Alexa647-labelled; assay: wheat germ agglutinin binders on compound microarrays, profiling panel, artefact control for SMM control-protein annotation, biochemical, small-molecule microarray, 635/667 nm fluorescence (AID 1140); settings: WGA-A647 binding, 635 nm fluorescence, higher = more signal;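 further: score merges 667 nm feature emission with signal to noise over triplicate slides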
[10] = target: Luciferin 4-monooxygenase (Photinus pyralis) (UniProt P08659); assay: firefly luciferase enzyme inhibitors, primary screen, biochemical, luminescence, purified enzyme, 2006 set (AID 1141); settings: SteadyGlo luminescence, 30 min, higher = more signal, called active from +8 up or from −8 down;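 further: cell-free assay with purified firefly luciferase at 100 ng per well in PBS; test concentration not given here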
[11] = system: Wnt5a (protein binding on small-molecule microarray); assay: Wnt5a binders on small-molecule microarray, primary screen, biophysical, 635/667 nm fluorescence (AID 1142); settings: 635 nm fluorescence, higher = more signal;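 further: fluorescence read at 667 nm with signal to noise per printed feature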
[12] = cell viability in Huh7 cells, primary screen, cytotoxicity control for HCV replication inhibitor project, CellTiter-Glo luminescence, basal, 48 h (AID 1143); settings: Huh7 HCV replicon, higher = more signal, called active from +8 up or from −8 down;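 further: Huh7 hepatoma cells carrying a hepatitis C replication reporter with no stimulus; test concentration not given here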
[13] = P. aeruginosa biofilm formation inhibitors, primary screen, PAO1 strain, BacTiter-Glo luminescence, LB-PBS (AID 1144); settings: 12 h, higher = more signal
[14] = CREB reporter modulators without forskolin, primary screen, cell-based, PC12, CRE-LacZ reporter, unstimulated (AID 1145); settings: no forskolin, luminescence, 4.5 h, higher = more signal, called active from +8 up or from −8 down
[15] = CREB reporter modulators under forskolin, primary screen, cell-based, PC12, CRE-LacZ reporter, forskolin-stimulated (AID 1146); settings: luminescence, 4.5 h, higher = more signal, called active from +8 up or from −8 down;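 further: PC12 cells with 6xCRE LacZ reporter stimulated by forskolin 10 µM; beta-galactosidase reporter signal reflecting CREB driven transcription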
[16] = target: Streptavidin (Streptomyces avidinii) (UniProt P22629); assay: streptavidin binders on small-molecule microarray, primary screen, artefact control for SMM compound annotation, biophysical, 635/667 nm fluorescence (AID 1147); settings: streptavidin binding, higher = more signal;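 further: signal reflects streptavidin binding to arrayed compounds as a control protein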
[17] = small-molecule binders of probe aInhba, primary screen, biochemical, small-molecule microarray, 635/667 nm fluorescence (AID 1148); settings: higher = more signal;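 further: score merges 667nm spot fluorescence with signal-to-noise for antibody binding to printed compounds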
[18] = target: Torsin-1A (Homo sapiens) (UniProt O14656); assay: torsin A binders from cell lysate, primary screen, small-molecule microarray, wild-type, 635/667 nm (AID 1149); settings: COS7 hTOR1A-WT lysate, 635 nm fluorescence, higher = more signal
[19] = target: Torsin-1A (Homo sapiens) (UniProt O14656); assay: small-molecule binders of mutant TOR1A in lysate, primary screen, cell lysate, small-molecule microarray, COS7 lysate, 635/667 nm fluorescence (AID 1150); settings: COS7 hTOR1A mutant lysate, 635 nm fluorescence, higher = more signal;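 further: score pools 667 nm emission and signal to noise measuring lysate protein binding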
[20] = system: Sonic hedgehog protein (Shh); assay: small-molecule binders of Shh protein, primary screen, biochemical, small-molecule microarray, 635/667 nm fluorescence (AID 1151); settings: small-molecule microarray binding, 635 nm fluorescence; higher = more signal;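 further: Shh protein binding to compounds spotted on small-molecule microarray slides; score combines spot fluorescence intensity with signal-to-noise across triplicate slides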

Streptavidin (Streptomyces avidinii), sequence (P22629 whole entry, looked up): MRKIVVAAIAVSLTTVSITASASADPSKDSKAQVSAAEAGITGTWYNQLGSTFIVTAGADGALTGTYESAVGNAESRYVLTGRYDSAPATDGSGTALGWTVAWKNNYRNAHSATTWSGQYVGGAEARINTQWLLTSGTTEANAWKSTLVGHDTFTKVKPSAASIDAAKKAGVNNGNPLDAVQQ
Torsin-1A (Homo sapiens), sequence (O14656 whole entry, looked up): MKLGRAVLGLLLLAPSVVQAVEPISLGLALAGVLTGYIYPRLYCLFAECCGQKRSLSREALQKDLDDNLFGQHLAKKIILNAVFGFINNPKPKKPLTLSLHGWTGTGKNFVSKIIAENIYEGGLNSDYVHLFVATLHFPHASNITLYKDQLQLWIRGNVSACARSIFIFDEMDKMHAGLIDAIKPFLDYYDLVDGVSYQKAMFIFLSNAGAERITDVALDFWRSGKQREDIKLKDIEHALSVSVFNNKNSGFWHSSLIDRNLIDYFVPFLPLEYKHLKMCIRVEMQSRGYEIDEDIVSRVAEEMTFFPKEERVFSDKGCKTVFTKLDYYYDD
Focal adhesion kinase 1 (Homo sapiens), sequence (Q05397 whole entry, looked up): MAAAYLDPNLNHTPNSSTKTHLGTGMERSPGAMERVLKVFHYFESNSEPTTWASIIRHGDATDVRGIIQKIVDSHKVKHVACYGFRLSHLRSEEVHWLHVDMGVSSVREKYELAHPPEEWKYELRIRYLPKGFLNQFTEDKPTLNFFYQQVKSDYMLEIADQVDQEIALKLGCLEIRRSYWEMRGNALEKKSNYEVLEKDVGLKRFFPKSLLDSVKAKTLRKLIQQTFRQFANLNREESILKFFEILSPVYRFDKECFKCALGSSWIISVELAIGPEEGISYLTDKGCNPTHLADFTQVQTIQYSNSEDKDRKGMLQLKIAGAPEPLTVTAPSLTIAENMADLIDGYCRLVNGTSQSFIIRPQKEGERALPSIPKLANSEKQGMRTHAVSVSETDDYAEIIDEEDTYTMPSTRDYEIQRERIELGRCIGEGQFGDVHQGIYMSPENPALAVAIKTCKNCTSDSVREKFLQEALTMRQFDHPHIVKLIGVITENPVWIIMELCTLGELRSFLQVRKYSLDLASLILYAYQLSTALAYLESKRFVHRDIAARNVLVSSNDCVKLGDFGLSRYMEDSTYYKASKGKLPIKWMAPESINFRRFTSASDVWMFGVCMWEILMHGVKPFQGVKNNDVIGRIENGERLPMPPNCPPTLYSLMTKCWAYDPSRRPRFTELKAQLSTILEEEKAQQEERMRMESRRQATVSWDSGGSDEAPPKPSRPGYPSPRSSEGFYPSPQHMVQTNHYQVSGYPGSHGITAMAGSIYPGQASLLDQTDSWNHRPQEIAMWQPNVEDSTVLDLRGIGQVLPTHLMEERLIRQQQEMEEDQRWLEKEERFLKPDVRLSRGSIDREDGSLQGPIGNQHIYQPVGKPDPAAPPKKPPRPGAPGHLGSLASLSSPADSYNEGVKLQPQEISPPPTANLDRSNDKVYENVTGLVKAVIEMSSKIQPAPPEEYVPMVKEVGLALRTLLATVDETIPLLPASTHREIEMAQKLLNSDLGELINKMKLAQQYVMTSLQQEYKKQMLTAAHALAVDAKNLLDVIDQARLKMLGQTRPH
Fibroblast growth factor 2 (Homo sapiens), sequence (P09038 whole entry, looked up): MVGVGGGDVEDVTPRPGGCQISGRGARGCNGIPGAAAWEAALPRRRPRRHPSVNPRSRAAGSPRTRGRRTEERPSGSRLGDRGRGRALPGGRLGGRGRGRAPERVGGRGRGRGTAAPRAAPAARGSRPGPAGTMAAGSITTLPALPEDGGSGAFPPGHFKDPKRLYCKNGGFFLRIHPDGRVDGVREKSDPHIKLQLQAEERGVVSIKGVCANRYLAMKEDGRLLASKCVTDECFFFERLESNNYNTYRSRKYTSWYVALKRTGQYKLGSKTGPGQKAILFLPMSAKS
Luciferin 4-monooxygenase (Photinus pyralis), sequence (P08659 whole entry, looked up): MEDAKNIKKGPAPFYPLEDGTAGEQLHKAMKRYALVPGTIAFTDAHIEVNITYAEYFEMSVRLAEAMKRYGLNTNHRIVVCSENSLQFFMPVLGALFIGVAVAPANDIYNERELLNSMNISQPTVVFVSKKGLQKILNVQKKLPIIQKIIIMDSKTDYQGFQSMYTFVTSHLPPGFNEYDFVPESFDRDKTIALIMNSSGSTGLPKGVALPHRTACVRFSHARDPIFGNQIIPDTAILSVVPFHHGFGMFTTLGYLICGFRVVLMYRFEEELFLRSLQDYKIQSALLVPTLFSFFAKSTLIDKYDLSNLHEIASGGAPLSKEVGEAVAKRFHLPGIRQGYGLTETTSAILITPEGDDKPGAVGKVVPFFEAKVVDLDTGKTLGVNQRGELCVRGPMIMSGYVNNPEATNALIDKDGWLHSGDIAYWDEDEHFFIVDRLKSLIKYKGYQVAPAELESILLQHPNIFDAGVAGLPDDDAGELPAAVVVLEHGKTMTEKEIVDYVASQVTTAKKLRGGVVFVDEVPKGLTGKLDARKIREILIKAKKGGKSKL
Follistatin (Homo sapiens), sequence (P19883 whole entry, looked up): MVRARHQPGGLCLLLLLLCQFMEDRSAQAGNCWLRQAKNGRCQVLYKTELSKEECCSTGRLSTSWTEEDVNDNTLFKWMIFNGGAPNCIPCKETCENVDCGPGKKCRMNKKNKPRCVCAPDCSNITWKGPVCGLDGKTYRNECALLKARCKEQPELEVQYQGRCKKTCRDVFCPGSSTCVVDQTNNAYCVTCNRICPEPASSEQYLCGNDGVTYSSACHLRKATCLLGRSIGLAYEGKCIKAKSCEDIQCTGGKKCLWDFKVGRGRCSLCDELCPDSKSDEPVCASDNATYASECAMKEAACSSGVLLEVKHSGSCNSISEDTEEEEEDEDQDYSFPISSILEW

Row | SMILES | composite z-score [1] | composite z-score [2] | composite z-score [3] | composite z-score [4] | composite z-score [5] | composite z-score [6] | z-score [7] | composite z-score [8] | composite z-score [9] | z-score [10] | composite z-score [11] | z-score [12] | z-score [13] | z-score [14] | z-score [15] | composite z-score [16] | composite z-score [17] | composite z-score [18] | composite z-score [19] | composite z-score [20]
1 | Cn1c2c(c3ccccc31)C(=O)C1NC2C=CC1(C)C(=O)OCc1ccccc1 (stereo not given) | 0.262 | 0.291 | 0.0584 | 0.351 | -2.07 | -2.05 | -0.591 | -1.82 | 0.757 | 1.15 (inactive) | -0.348 | -0.171 (inactive) | 0.908 (inactive) | 1.39 (inactive) | 0.716 (inactive) | 0.298 | 0.0442 | -0.327 | 0.285 | -0.699
2 | CCCNC(=O)[C@@]1(C)c2ccccc2C(=O)N(Cc2cc(F)cc(C(F)(F)F)c2)[C@H]1c1ccc(CO)cc1 | 0.858 | -0.331 | -0.527 | -1.73 | -0.839 | -0.812 | -0.394 | -0.662 | 0.932 | 0.942 (inactive) | -0.283 | -3.38 (inactive) | -1.09 (inactive) | 0.208 (inactive) | -0.173 (inactive) | -0.767 | -0.175 | -2.08 | 0.779 | 0.011
3 | Cc1ccc(S[C@]2(C(=O)NCc3ccccc3)CC(=O)N(Cc3cc(C(F)(F)F)cc(C(F)(F)F)c3)[C@@H]2c2ccc(CO)cc2)cc1 | -0.0768 | -0.469 | -0.187 | -1.25 | 0.401 | -0.568 | -0.0446 | -0.0758 | -1.01 | -0.372 (inactive) | -0.492 | -0.0639 (inactive) | 0.315 (inactive) | 0.829 (inactive) | 1.21 (inactive) | -0.684 | -0.126 | -1.3 | -0.755 | 0.824
4 | C=C(C(=O)CC[C@@H](OC(C)=O)c1ccc(OCCO)cc1)C(C)C | 0.521 | 0.0161 | 0.019 | 0.933 | 0.627 | 1.29 | -0.316 | -0.12 | 0.0487 | -1.08 (inactive) | 0.177 | 0.118 (inactive) | -0.73 (inactive) | 1.68 (inactive) | 1.05 (inactive) | -0.41 | -0.148 | 0.698 | 1.02 | 0.0191
5 | C[N+](C)(C)CCCC[C@@H]1NC(=O)[C@@H]2C[C@H](C(=O)NCCCCCCNC(=O)CS)[C@H](c3cccc(OCCO)c3)N2C1=O | 1.89 | -0.208 | -0.379 | 0.552 | 1.27 | 1.2 | 0.332 | 1.29 | 0.585 | -1.45 (inactive) | -0.326 | 0.214 (inactive) | -0.555 (inactive) | -0.671 (inactive) | -0.29 (inactive) | -1.12 | -0.231 | 0.23 | 1.87 | 1.54
6 | CC(C)N1C(=O)c2ccccc2[C@](C)(C(=O)NCCCN(C)C)[C@@H]1c1ccc(CO)cc1 | -0.439 | 0.717 | 2.34 | 0.562 | -0.106 | -0.224 | 0.256 | -0.573 | 0.231 | -0.562 (inactive) | -0.265 | 0.17 (inactive) | 0.352 (inactive) | -0.0888 (inactive) | -0.297 (inactive) | 0.578 | -0.204 | 3.98 | 3.56 | 0.0142
7 | [N-]=[N+]=Nc1ccccc1[C@@H]1OC(c2ccc(OCCCO)cc2)=N[C@]1(CCS(=O)(=O)c1ccccc1)C(=O)N1CCCCC1 | 2.13 | 1.23 | 0.539 | 0.998 | 1.29 | 0.234 | -0.0343 | -0.0697 | 1.42 | -9.85 (active) | 0.626 | -2.42 (inactive) | 0.0668 (inactive) | 1.43 (inactive) | -0.642 (inactive) | 1.45 | 0.453 | 1.09 | 0.736 | -0.394
8 | C=C[C@H](C)[C@H](OC(=O)Nc1ccc(OC)cc1)c1ccc(O)c2ccccc12 | -0.732 | -0.337 | -0.208 | 0.604 | 0.782 | 0.39 | -1.6 | 0.47 | 0.0411 | -3.78 (inactive) | 0.107 | -3.55 (inactive) | -0.156 (inactive) | 0.236 (inactive) | 0.544 (inactive) | -0.199 | -0.128 | 0.822 | 0.16 | 0.9
9 | COc1ccc([Si](C)(C)[C@@H]2[C@@H](CCO)O[C@]3(C(=O)N(Cc4ccc(N5C(=O)c6cccc7cccc5c67)cc4)c4ccccc43)[C@H]2C)cc1 | -0.0225 | -0.797 | 0.138 | -0.518 | -1.12 | -0.753 | 1.23 | -0.536 | 0.397 | -0.604 (inactive) | -0.404 | -6.09 (inactive) | -0.0686 (inactive) | 4.11 (inactive) | 0.201 (inactive) | -0.376 | -0.0791 | -0.565 | -0.535 | 0.0554
10 | C=C(C(=O)CC[C@H](OC(=O)c1cccnc1)c1ccccc1OCCO)C(C)C | 0.971 | 0.834 | 0.092 | 0.101 | 1.42 | 1.83 | 0.0404 | 1.44 | 0.0398 | -0.0549 (inactive) | 1.14 | -1.13 (inactive) | -0.467 (inactive) | 2.22 (inactive) | 0.716 (inactive) | -0.383 | -0.168 | 2.32 | 1.54 | 2.27
